From PubChem BioAssay
Calls of active or inactive are those of the source.

Legend:
[1] = test system: PRMT1 (protein arginine N-methyltransferase 1); experiment: small molecules binding arginine methyltransferase PRMT1 – biochemical, small-molecule microarray, 635 nm fluorescence, primary screen (AID 1088); settings: higher = more signal;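 further: binding of Prmt1 protein to compounds spotted on small-molecule microarray slides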
[2] = growth effects on S. cerevisiae YJM789 – YJM789 clinical isolate, OD600, 24 h, basal, primary screen (AID 1089); settings: higher = more signal, called active from +8 up or from −8 down;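 further: growth of clinical yeast isolate S. cerevisiae YJM 789 seeded 1000 cells per well; test concentration not given here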
[3] = S. pombe growth modifiers, basal conditions – strain 972, OD600, 24 h, no modulator, primary screen (AID 1090);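 further: basal condition with compound alone and no growth modifier present; test concentration not given here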; settings: S. pombe 972 growth, higher = more signal, called active from +8 up or from −8 down
[4] = budding yeast growth modifiers under rapamycin – strain BY4716, OD600, 96 h, primary screen (AID 1091); further: test concentration not given here; settings: S. cerevisiae BY4716 + rapamycin, higher = more signal, called active from +8 up or from −8 down
[5] = target: Torsin-1A-interacting protein 2 (Homo sapiens) (UniProt Q8NFQ8); experiment: small molecules binding lysate-expressed LULL1 – cell lysate, human LULL1 lysate, 635/667 nm fluorescence, primary screen (AID 1092); settings: small-molecule microarray, hLULL1 lysate binding, 635 nm fluorescence; higher = more signal;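 further: probe is lysate of COS7 cells overexpressing human LULL1; score merges per-feature 667 nm fluorescence with signal-to-noise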
Torsin-1A-interacting protein 2 (Homo sapiens), sequence (Q8NFQ8 whole entry, looked up): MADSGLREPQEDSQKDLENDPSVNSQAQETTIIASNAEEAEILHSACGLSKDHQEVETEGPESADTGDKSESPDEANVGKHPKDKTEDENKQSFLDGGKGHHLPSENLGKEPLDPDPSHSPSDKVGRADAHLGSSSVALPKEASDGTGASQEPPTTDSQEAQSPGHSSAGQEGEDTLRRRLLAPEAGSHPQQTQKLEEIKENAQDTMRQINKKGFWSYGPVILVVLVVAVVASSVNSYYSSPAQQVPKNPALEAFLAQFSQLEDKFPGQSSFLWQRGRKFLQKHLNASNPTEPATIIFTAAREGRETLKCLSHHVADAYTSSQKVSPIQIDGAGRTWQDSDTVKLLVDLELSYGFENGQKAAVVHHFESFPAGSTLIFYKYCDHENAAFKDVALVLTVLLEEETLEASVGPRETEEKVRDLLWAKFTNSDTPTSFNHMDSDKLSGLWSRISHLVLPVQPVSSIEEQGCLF

[6] = optical density change of DRC41 E. coli – strain DRC41, OD650, 24 h, E. coli filamentation project, primary screen (AID 1093);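 further: MC1000 strain lacking acrAB efflux and sulA so SOS filamentation is blocked; test concentration not given here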; settings: E. coli DRC41 growth, higher = more signal, called active from +8 up or from −8 down
[7] = probe aLefty2 binding to arrayed compounds – biochemical, biotinylated probe, 635/667 nm fluorescence, primary screen (AID 1094); settings: small-molecule microarray, higher = more signal;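 further: score merges spot fluorescence near 667 nm with spot signal-to-noise ratio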
[8] = test system: Noggin (protein binding on small-molecule microarray); experiment: small molecules binding Noggin protein – biochemical, 635/667 nm fluorescence, primary screen (AID 1095); settings: 635 nm fluorescence, higher = more signal;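 further: score merges 667 nm feature fluorescence with signal to noise over triplicate slides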
[9] = target: Neurogenic locus notch homolog protein 3 (Homo sapiens) (UniProt Q9UM47); experiment: small molecules binding NOTCH3 protein – biochemical, 635/667 nm fluorescence, primary screen (AID 1096); settings: small-molecule microarray, 635 nm fluorescence, higher = more signal
Neurogenic locus notch homolog protein 3 (Homo sapiens), sequence (Q9UM47 whole entry, looked up): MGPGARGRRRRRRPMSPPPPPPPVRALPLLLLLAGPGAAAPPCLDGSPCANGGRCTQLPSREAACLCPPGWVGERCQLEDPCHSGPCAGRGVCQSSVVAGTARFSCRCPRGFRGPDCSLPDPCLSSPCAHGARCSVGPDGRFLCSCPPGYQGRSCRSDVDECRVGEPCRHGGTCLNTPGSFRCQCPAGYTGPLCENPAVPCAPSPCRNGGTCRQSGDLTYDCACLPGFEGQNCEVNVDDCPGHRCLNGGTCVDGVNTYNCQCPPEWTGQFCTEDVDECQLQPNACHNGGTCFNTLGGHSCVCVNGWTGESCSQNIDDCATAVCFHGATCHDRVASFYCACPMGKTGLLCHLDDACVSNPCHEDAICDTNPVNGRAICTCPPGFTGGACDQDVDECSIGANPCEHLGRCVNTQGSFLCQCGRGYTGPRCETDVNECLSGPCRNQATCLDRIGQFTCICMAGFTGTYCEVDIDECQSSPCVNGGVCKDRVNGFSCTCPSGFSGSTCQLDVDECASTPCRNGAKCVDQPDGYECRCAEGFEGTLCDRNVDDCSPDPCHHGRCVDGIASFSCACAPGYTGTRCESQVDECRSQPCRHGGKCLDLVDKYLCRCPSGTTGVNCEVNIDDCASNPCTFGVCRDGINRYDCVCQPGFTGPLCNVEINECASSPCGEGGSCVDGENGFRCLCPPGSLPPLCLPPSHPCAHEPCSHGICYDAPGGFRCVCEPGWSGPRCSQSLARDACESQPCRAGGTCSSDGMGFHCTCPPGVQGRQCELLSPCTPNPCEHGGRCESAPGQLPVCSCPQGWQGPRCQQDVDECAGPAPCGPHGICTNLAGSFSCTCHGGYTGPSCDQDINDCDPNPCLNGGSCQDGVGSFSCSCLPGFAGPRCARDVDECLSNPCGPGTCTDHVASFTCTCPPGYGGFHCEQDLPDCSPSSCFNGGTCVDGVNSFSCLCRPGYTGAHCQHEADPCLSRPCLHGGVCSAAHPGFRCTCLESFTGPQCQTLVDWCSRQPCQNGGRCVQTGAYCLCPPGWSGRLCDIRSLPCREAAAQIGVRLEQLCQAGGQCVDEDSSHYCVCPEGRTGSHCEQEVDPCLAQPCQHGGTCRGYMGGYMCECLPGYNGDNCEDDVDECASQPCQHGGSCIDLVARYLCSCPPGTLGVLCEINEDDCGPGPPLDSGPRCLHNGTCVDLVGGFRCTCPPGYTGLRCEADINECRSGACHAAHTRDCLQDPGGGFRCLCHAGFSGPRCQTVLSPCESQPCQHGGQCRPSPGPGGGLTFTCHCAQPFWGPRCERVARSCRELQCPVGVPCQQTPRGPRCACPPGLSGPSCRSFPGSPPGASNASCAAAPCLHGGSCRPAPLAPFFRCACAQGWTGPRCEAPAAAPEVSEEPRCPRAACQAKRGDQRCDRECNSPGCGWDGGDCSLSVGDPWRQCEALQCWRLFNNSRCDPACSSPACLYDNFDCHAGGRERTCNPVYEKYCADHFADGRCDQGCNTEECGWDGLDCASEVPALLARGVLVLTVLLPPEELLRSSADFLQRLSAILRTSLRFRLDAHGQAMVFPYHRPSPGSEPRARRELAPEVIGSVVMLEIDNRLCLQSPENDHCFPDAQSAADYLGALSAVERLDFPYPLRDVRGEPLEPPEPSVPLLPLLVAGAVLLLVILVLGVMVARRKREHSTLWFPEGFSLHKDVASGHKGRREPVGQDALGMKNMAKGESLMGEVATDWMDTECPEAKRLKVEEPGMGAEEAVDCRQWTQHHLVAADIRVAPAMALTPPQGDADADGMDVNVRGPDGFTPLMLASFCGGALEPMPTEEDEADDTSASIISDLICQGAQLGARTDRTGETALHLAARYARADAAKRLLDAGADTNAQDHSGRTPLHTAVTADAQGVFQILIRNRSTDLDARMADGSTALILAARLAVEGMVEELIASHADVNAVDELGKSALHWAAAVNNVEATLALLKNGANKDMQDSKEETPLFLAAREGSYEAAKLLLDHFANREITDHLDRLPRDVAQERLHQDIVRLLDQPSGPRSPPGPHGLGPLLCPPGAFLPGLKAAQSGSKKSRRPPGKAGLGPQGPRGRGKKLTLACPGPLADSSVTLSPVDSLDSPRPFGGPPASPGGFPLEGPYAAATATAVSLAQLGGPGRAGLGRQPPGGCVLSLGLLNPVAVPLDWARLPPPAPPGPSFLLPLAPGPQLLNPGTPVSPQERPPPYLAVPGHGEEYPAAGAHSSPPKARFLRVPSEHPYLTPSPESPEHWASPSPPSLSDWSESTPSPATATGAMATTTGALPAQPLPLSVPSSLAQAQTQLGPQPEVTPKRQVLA

[10] = probe aEGFR binding to arrayed compounds – biochemical, biotinylated probe, 635/667 nm fluorescence, primary screen (AID 1097); settings: small-molecule microarray, higher = more signal;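 further: probe is a biotinylated anti-EGFR antibody binding compounds printed on slides; score combines fluorescence near 667 nm and signal to noise of each spot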

Compound | composite z-score [1] | z-score [2] | z-score [3] | z-score [4] | composite z-score [5] | z-score [6] | composite z-score [7] | composite z-score [8] | composite z-score [9] | composite z-score [10]
CN1C2C=C(c3ccc(CO)cc3)C(C3C(=O)N(C(N)=O)C(=O)C32)C1c1cccs1 (stereo not given) | 0.4 | 0.697 (inactive) | -1.74 (inactive) | 1.21 (inactive) | 0.813 | 1.22 (inactive) | -0.0774 | 0.198 | -0.25 | -0.0798
C[C@]1(C(=O)NCCN2CCOCC2)c2ccccc2C(=O)N(Cc2ccccc2)[C@H]1c1ccc(CO)cc1 | -0.804 | 0.364 (inactive) | -0.304 (inactive) | -0.877 (inactive) | 2.99 | 0.0355 (inactive) | -0.0539 | -0.54 | -0.911 | -0.23
Cc1ccc(N2C(=O)c3ccccc3[C@@H](C(=O)NCc3ccccc3)[C@@H]2c2ccc(CO)cc2)nc1 | -0.363 | 0.938 (inactive) | -0.242 (inactive) | 0.76 (inactive) | 1.39 | 1.29 (inactive) | 0.306 | 0.0163 | -0.763 | -0.166
C[C@@H]1C=CCC(=O)OC[C@H]2O[C@@H](C=C[C@@H]2O)[C@H](C)C=CCC(=O)OC[C@H]2O[C@H]1C=C[C@@H]2O | 1.06 | -2.14 (inactive) | -2.87 (inactive) | -1.09 (inactive) | -0.552 | 0.332 (inactive) | -0.0196 | 1.37 | 1 | 0.0779
CCN1C(C)=C(C(=O)OC)[C@@H](c2ccccc2)N2C(=O)[C@](O)(C(=O)OC)[C@@H](c3ccccc3)C(C(C)=O)=C12 | -0.107 | -3.56 (inactive) | -3.03 (inactive) | -2.26 (inactive) | 0.241 | 0.556 (inactive) | 0.0417 | 0.506 | 0.768 | 0.186
O=C1O[C@@H](c2ccccc2)[C@@H](c2ccccc2)N2[C@@H](c3ccccc3OCCO)[C@]3(C(=O)Nc4ccc(C#CC5=CCCCC5)cc43)[C@@H](C(=O)O)[C@H]12 | 1.34 | 2.48 (inactive) | -0.608 (inactive) | 0.341 (inactive) | 1.83 | 2.04 (inactive) | 0.0748 | 0.269 | 1.05 | -0.0321
[N-]=[N+]=NCc1ccccc1C[C@]1(C(=O)N2CCCCC2)N=C(c2ccc(OCCCO)cc2)O[C@H]1c1ccccc1CN=[N+]=[N-] | 1.55 | 0.551 (inactive) | 0.118 (inactive) | 8.36 (active) | 3.35 | -0.004 (inactive) | -0.0041 | 0.686 | 1.14 | -0.0703
C=CCOC(=O)[C@@H]1[C@H]2C(=O)O[C@H](c3ccccc3)[C@H](c3ccccc3)N2[C@H](c2ccc(OCCOC(=O)[C@H]3C[C@H]4C(=O)N[C@@H](CCCCNC(C)=O)C(=O)N4[C@H]3c3ccc(O)cc3)cc2)[C@@]12C(=O)Nc1ccc(I)cc12 | 1.55 | 1.38 (inactive) | 0.802 (inactive) | 4.48 (inactive) | 1.39 | -0.428 (inactive) | -0.0974 | 1.66 | 1.07 | 0.0333
C=C(CCCC)C(=O)CC[C@@H](OC(=O)c1cccnc1)c1cccc(OCCO)c1 | 1.12 | -0.323 (inactive) | -2.6 (inactive) | -0.2 (inactive) | 0.136 | 0.493 (inactive) | -0.186 | 0.491 | 0.145 | -0.145
C=C(COC)/C(=C/C[C@@H](OC(=O)c1ccncc1)c1ccc(OCCO)cc1)c1cc(C(=O)OC)ccc1OC | 1.57 | -1.08 (inactive) | -2.06 (inactive) | -1.83 (inactive) | 2.75 | 2.15 (inactive) | -0.0903 | 0.861 | 1.12 | -0.0129
C=C(CCCC)C(=O)CC[C@@H](OC(C)=O)c1ccccc1OCCO | 0.0077 | -0.837 (inactive) | -18.7 (active) | -1.57 (inactive) | -0.325 | 0.682 (inactive) | -0.214 | -0.61 | -0.524 | -0.232
C=CC[C@]1(C(N)=O)N=C(c2ccc(OCCCO)cc2)O[C@H]1c1ccccc1CN=[N+]=[N-] | 1.1 | -1.36 (inactive) | -0.881 (inactive) | -0.655 (inactive) | 3.05 | 1.85 (inactive) | 0.0565 | 0.126 | -0.907 | 0.0183
